Reference: ChEMBL document CHEMBL2218924, “A broad activity screen in support of a chemogenomic map for kinase signalling research and drug discovery” (Biochem J, 2013)

Experiments:
[1] = target: Tyrosine-protein kinase SYK (Homo sapiens) (UniProt P43405); settings: at 10 µM
[2] = target: T1, Mitogen-activated protein kinase kinase kinase 7 (Homo sapiens) (UniProt O43318); settings: at 1 µM
T1 sequence (whole entry): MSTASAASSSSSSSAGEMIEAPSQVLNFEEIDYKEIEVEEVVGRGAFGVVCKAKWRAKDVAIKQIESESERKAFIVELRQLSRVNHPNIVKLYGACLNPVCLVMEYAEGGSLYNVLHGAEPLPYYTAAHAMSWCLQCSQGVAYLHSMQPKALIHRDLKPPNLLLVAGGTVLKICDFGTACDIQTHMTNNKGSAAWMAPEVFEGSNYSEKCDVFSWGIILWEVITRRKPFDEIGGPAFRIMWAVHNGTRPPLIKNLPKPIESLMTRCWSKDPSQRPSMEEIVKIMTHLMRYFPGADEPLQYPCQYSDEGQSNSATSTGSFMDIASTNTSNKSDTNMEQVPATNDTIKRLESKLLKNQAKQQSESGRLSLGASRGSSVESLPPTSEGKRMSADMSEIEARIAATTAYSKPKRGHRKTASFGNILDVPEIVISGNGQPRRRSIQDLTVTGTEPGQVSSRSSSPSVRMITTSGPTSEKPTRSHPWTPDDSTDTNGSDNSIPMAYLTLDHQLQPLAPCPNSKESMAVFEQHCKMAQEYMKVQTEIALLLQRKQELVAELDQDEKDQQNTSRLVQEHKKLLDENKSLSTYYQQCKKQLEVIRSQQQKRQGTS

[3] = target: T1, Mitogen-activated protein kinase kinase kinase 7 (Homo sapiens); settings: at 10 µM
[4] = target: T2, Serine/threonine-protein kinase TAO1 (Homo sapiens) (UniProt Q7L7X3); settings: at 1 µM
T2 sequence (whole entry): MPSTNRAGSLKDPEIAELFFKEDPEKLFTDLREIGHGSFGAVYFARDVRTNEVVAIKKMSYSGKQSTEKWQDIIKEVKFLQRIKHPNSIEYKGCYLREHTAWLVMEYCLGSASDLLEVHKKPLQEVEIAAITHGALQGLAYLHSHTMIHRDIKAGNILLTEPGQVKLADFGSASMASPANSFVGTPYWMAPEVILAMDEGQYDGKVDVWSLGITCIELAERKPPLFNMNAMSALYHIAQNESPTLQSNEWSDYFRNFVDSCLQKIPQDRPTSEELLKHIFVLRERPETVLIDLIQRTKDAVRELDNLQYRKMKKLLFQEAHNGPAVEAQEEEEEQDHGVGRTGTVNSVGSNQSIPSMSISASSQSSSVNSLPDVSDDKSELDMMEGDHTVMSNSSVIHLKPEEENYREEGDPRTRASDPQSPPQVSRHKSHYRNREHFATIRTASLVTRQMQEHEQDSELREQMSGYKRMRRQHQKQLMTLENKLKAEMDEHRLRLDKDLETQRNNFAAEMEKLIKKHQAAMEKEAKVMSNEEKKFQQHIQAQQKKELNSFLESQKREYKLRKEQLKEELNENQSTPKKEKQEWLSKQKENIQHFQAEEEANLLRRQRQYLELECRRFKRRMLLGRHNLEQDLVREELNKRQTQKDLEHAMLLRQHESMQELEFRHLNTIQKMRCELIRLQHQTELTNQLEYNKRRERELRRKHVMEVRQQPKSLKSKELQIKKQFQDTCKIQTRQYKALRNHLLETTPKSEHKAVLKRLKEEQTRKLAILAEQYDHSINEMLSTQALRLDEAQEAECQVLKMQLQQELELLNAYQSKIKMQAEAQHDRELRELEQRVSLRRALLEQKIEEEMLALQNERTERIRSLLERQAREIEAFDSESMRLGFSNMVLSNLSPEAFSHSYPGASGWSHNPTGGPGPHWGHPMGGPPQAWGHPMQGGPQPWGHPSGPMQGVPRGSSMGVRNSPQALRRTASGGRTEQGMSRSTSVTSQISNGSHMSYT

[5] = target: T2, Serine/threonine-protein kinase TAO1 (Homo sapiens); settings: at 10 µM
[6] = target: T3, Serine/threonine-protein kinase TAO2 (Homo sapiens) (UniProt Q9UL54); settings: at 1 µM
T3 sequence (whole entry): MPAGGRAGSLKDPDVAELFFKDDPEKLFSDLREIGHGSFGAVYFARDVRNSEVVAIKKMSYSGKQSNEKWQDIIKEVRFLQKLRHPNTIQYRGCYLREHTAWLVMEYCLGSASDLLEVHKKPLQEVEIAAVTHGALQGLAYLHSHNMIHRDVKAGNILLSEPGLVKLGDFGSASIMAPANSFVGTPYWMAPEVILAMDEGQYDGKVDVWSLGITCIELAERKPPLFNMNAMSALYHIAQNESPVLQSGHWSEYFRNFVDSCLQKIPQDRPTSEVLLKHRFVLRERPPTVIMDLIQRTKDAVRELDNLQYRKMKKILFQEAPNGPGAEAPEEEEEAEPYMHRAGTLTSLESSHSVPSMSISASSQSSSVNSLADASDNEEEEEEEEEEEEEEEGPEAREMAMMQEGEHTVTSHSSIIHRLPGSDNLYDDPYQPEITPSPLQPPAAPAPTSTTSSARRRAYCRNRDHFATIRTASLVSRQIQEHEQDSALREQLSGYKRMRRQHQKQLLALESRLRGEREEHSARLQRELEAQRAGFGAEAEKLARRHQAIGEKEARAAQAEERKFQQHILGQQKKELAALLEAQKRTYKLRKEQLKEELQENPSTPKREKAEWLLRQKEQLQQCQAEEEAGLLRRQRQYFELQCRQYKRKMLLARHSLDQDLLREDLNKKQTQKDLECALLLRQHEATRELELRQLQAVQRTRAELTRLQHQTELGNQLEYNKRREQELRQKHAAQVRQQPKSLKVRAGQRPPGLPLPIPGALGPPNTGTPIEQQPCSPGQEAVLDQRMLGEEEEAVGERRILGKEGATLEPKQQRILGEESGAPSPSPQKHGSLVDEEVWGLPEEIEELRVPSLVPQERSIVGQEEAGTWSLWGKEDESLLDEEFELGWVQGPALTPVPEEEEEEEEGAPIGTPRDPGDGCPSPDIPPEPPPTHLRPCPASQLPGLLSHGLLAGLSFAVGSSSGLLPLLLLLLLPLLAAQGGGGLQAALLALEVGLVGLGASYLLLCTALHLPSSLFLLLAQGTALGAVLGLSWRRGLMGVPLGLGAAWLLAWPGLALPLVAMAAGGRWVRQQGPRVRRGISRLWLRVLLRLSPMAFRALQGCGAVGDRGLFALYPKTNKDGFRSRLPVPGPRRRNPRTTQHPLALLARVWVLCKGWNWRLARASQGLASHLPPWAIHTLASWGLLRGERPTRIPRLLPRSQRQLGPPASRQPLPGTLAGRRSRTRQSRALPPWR

[7] = target: T3, Serine/threonine-protein kinase TAO2 (Homo sapiens); settings: at 10 µM
[8] = target: T4, Serine/threonine-protein kinase TAO3 (Homo sapiens) (UniProt Q9H2K8); settings: at 1 µM
T4 sequence (whole entry): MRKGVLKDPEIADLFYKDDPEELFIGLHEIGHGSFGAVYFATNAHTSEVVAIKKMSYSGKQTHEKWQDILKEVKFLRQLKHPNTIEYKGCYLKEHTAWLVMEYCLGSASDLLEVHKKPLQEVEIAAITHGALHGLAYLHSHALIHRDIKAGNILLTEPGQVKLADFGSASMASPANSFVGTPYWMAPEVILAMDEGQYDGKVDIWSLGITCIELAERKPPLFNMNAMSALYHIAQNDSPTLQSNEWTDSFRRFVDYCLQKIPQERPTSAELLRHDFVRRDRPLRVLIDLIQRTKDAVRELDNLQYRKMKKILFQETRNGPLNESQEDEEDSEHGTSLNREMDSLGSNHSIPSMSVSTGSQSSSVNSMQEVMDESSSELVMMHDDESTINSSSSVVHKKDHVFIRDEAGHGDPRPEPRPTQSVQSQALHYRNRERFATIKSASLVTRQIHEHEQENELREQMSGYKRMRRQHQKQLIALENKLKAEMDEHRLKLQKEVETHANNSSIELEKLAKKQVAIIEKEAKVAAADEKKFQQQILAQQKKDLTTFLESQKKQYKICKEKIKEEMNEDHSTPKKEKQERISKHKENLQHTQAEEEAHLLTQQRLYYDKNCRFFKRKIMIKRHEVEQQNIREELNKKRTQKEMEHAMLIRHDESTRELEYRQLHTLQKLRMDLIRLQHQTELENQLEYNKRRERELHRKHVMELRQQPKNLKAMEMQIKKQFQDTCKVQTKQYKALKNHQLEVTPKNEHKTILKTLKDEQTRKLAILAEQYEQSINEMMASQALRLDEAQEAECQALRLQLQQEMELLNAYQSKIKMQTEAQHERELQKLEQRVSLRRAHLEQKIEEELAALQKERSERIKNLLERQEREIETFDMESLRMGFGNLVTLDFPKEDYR

[9] = target: T4, Serine/threonine-protein kinase TAO3 (Homo sapiens); settings: at 10 µM
[10] = target: T5, Serine/threonine-protein kinase TBK1 (Homo sapiens) (UniProt Q9UHD2); settings: at 1 µM
T5 sequence (whole entry): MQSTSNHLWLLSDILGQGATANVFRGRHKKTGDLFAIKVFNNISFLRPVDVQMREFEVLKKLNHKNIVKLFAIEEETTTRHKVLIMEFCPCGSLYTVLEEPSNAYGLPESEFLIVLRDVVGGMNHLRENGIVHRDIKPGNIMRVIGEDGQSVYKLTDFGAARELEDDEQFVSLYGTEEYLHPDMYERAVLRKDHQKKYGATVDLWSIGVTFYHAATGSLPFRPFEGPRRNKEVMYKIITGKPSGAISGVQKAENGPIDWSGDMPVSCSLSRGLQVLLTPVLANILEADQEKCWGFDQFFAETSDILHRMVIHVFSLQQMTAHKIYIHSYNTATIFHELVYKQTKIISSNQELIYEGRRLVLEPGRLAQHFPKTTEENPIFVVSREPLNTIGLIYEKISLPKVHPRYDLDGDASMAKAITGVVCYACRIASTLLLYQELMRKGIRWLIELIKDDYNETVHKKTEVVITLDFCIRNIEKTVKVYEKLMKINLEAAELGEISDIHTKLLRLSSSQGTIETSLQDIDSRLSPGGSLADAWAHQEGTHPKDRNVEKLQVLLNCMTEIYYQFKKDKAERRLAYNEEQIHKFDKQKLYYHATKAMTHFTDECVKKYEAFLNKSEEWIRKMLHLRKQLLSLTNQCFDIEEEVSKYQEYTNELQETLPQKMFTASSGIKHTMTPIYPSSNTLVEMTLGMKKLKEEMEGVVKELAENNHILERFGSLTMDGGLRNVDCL

Q: Which results are given for `Oc1n[nH]c2nnc(-c3c(-c4ccccc4)nn4ccccc34)cc12`?
A: residual activity [1]: 105%; residual activity [2]: 87%; residual activity [3]: 74%; residual activity [4]: 83%; residual activity [5]: 79%; residual activity [6]: 98%; residual activity [7]: 96%; residual activity [8]: 89%; residual activity [9]: 90%; residual activity [10]: 67%
